Values joined by “and” are separate entries in the source; they are usually repeats but may differ in a detail not shown here. Equal values may be shown once. Records with an inconclusive call do not appear. Where a structure was tested more than once in an assay, its records may differ in their call. Active and inactive are the calls of the source. The calls were made as follows, unless noted: active = hit-call score of the fitted dose curve at least 0.9, where 1 is the maximum; inactive = score below 0.9.
Assays:
[1] = BSK_3C_uPAR: BioMAP Diversity Plus: 3C Assay for Urokinase-type plasminogen activator receptor (uPAR) Biomarker Activity (AID 2282998); details: BioMAP 3C HUVEC, uPAR biomarker ELISA; actives raise or lower the signal
In short: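 Readout: ELISA for surface uPAR. System: human umbilical vein endothelial primary cells, 24 h after chemical exposure. Analysis: bidirectional fit, DMSO baseline.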

[2] = BSK_3C_VCAM1: BioMAP Diversity Plus: 3C Assay for Vascular cell adhesion molecule 1 (VCAM1) Biomarker Activity (AID 2282999); details: BioMAP 3C HUVEC, VCAM1 ELISA, cytokine-stimulated; actives raise or lower the signal
In short: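 Human umbilical vein endothelial cells were dosed with compound for 24 h, after which cell-surface VCAM-1 was quantified by ELISA. Bidirectional curve fitting used DMSO as negative control and activity baseline.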

[3] = BSK_4H_Eotaxin3: BioMAP Diversity Plus: 4H Assay for Eotaxin 3 Biomarker Activity (AID 2283000); details: primary human endothelial cells (HUVEC); actives raise or lower the signal
In short: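 Chemicals were added to human umbilical vein endothelium cultures, and Eotaxin-3 was quantified by ELISA at 24 h. Values were derived by bidirectional fitting with DMSO serving as negative control and activity baseline.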

[4] = molecular target: human Peroxisome Proliferator-activated Receptor delta (PPARd), PPARD (gene 5467) (UniProt Q03181); experiment: ATG_PPARd_TRANS: Attagene TRANS-FACTORIAL HepG2 Assay for human Peroxisome Proliferator-activated Receptor delta (PPARd) (AID 2283002; active = hit-call score of the fitted dose curve at least 0.9, where 1 is the maximum)
In short: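 Measured quantity: GAL4-UAS reporter transcript induction in HepG2 after 24 h chemical dosing, with NR-Gal4 chimeras supplied by transient transfection. Detection by RT-PCR and capillary electrophoresis; upward fit against DMSO.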

[5] = read-out: Intercellular Adhesion Molecule 1 (ICAM1), ICAM1 (gene 3383); experiment: BSK_3C_ICAM1: BioMAP Diversity Plus: 3C Assay for Intercellular Adhesion Molecule 1 (ICAM1) Biomarker Activity (AID 2283003); details: primary human endothelial cells (HUVEC); actives raise or lower the signal
In short: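 Human vascular endothelial primary cells, 3C conditions, 24 h treatment. ICAM-1 by ELISA.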

[6] = molecular target: human Retinoic Acid Receptor beta (RARb), RARB (gene 5915) (UniProt P10826); experiment: ATG_RARb_TRANS: Attagene TRANS-FACTORIAL HepG2 Assay for human Retinoic Acid Receptor beta (AID 2283004; active = hit-call score of the fitted dose curve at least 0.9, where 1 is the maximum)
human Retinoic Acid Receptor beta (RARb), RARB (gene 5915), sequence (P10826 whole entry, looked up): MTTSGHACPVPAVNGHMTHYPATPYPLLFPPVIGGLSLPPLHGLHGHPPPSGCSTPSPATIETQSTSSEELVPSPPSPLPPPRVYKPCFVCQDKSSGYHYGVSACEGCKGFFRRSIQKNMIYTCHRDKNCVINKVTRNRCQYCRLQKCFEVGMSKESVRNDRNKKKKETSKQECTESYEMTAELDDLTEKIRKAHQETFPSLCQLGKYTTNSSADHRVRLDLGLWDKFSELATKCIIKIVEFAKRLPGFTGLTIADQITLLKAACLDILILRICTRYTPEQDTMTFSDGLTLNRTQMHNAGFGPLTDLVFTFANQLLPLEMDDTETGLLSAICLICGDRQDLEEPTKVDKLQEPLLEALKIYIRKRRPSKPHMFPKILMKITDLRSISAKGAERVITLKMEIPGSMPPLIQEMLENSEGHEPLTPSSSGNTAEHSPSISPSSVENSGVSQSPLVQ
In short: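 Transient transfection of HepG2 with multiple reporter units → chemical dosing, 24 h → total RNA isolation → RT with oligo(dT) → reporter-specific PCR, 6-FAM primer extension, HpaI digest → capillary electrophoresis. Positive direction vs DMSO control.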

[7] = molecular target: Retinoic acid receptor alpha (Homo sapiens) (UniProt P10276); experiment: ATG_RARa_TRANS: Attagene TRANS-FACTORIAL HepG2 Assay for human Retinoic Acid Receptor alpha (RARa) (AID 2283005; active = hit-call score of the fitted dose curve at least 0.9, where 1 is the maximum;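 as to AC50: potency for increased reporter signal meaning RARa activation over DMSO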)
Retinoic acid receptor alpha (Homo sapiens), sequence (P10276 whole entry, looked up, the tested form may be a part): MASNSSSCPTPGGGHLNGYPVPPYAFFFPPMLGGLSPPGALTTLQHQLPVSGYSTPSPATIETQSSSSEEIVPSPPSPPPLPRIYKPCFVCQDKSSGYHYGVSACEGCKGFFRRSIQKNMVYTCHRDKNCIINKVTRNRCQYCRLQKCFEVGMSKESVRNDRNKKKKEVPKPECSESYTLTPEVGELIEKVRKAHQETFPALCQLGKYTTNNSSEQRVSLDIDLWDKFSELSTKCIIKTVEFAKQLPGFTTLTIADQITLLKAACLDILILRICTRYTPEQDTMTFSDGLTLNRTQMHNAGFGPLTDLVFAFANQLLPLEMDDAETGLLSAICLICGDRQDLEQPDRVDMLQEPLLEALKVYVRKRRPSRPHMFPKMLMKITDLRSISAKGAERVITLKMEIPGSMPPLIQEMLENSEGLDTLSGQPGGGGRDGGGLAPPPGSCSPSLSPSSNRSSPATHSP
In short: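 HepG2 cells transiently transfected with multiple reporter units expressing chimeric RARα-GAL4 fusion, with GAL4-UAS-driven reporters. After 24 h compound exposure, reporter mRNA induction quantified by RT-PCR and capillary electrophoresis with fluorescent labeling; gain-of-signal fitted relative to DMSO control.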

[8] = BSK_3C_Proliferation: Cell Proliferation Assessment in the BioMAP Diversity Plus: 3C Assay (AID 2283006); details: primary human endothelial cells (HUVEC);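 as to AC50: potency may reflect either rise or fall in cell number versus DMSO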
In short: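 Proliferation of human vascular endothelial primary cells after 48 h dosing, quantified as SRB-stained protein at 560 nm relative to DMSO.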

[9] = molecular target: Peroxisome proliferator-activated receptor gamma (Homo sapiens) (UniProt P37231); experiment: ATG_PPARg_TRANS: Attagene TRANS-FACTORIAL HepG2 Assay for human Peroxisome Proliferator-activated Receptor-gamma (PPARg) (AID 2283007; active = hit-call score of the fitted dose curve at least 0.9, where 1 is the maximum)
Peroxisome proliferator-activated receptor gamma (Homo sapiens), sequence (P37231 whole entry, looked up, the tested form may be a part): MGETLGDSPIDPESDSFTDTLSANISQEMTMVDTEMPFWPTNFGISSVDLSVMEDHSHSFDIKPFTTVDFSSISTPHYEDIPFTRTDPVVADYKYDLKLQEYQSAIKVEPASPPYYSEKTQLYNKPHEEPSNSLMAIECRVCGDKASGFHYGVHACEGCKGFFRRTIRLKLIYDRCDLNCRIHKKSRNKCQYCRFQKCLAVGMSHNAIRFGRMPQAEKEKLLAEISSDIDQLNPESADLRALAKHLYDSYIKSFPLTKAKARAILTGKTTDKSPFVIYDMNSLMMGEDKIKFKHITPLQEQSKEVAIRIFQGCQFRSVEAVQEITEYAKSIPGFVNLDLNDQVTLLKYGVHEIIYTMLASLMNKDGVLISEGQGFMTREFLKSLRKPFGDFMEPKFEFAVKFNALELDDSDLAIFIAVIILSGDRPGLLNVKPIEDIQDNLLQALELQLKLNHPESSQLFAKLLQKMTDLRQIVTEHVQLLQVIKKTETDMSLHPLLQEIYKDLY
In short: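 Transient transfection of HepG2 with GAL4-UAS-driven reporter units; chemical dosing 24 h; total RNA → oligo(dT) RT → PCR with reporter primers → 6-FAM primer extension → HpaI digest 2 h 37 C → capillary electrophoresis. Positive direction vs DMSO.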

[10] = molecular target: Nuclear receptor subfamily 1 group I member 2 (Homo sapiens) (UniProt O75469); experiment: ATG_PXR_TRANS: Attagene TRANS-FACTORIAL HepG2 Assay for human Pregnane X Receptor (PXR) (AID 2283008; active = hit-call score of the fitted dose curve at least 0.9, where 1 is the maximum)
Nuclear receptor subfamily 1 group I member 2 (Homo sapiens), sequence (O75469 whole entry, looked up, the tested form may be a part): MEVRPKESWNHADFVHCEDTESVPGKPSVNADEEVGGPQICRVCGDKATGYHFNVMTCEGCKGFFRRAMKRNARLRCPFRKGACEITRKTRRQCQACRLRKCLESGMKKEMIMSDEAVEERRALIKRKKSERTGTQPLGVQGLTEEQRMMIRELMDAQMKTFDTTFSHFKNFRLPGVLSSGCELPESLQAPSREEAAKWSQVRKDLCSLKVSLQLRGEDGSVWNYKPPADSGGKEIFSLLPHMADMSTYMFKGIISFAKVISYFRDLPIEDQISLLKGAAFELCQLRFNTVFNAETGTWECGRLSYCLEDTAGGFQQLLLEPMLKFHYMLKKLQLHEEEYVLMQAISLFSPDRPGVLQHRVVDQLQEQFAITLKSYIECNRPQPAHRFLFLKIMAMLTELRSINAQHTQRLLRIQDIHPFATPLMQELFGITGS
In short: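 Fluorescence intensity of FAM-labelled, HpaI-digested reporter amplicons, separated by capillary electrophoresis, quantifies induction. HepG2 cells with PXR-Gal4 trans-reporter system were exposed 24 h; DMSO defines baseline.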

[11] = molecular target: human RAR-related Orphan Receptor gamma (RORg), RORC (gene 6097) (UniProt P51449); experiment: ATG_RORg_TRANS: Attagene TRANS-FACTORIAL HepG2 Assay for human RAR-related Orphan Receptor gamma (RORg) (AID 2283011; active = hit-call score of the fitted dose curve at least 0.9, where 1 is the maximum)
human RAR-related Orphan Receptor gamma (RORg), RORC (gene 6097), sequence (P51449 whole entry, looked up, the tested form may be a part): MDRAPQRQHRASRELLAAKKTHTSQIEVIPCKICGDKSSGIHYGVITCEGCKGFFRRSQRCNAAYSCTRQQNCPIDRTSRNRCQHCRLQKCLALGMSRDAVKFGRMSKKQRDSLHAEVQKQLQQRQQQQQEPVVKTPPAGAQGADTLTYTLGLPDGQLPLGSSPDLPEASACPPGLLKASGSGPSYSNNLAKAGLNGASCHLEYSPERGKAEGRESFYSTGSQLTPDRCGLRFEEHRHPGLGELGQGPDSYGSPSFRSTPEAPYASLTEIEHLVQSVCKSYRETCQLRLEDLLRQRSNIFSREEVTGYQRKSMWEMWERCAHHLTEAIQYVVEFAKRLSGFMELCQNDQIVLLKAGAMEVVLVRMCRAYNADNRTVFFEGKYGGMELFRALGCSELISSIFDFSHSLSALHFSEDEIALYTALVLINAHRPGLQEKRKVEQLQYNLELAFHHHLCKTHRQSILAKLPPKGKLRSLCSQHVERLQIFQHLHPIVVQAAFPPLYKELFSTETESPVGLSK
In short: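 First, HepG2 liver cells were transfected with GAL4-UAS-driven reporter constructs and the RORg-Gal4 fusion. Next, they were treated with chemical for 24 h. Finally, reporter mRNA was quantified by RT-PCR and capillary electrophoresis, with upward activity fitted against DMSO.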

[12] = molecular target: Retinoic acid receptor RXR-alpha (Homo sapiens) (UniProt P19793); experiment: ATG_RXRa_TRANS: Attagene TRANS-FACTORIAL HepG2 Assay for human Retinoid X Receptor alpha (RXRa) (AID 2283012; active = hit-call score of the fitted dose curve at least 0.9, where 1 is the maximum)
Retinoic acid receptor RXR-alpha (Homo sapiens), sequence (P19793 whole entry, looked up, the tested form may be a part): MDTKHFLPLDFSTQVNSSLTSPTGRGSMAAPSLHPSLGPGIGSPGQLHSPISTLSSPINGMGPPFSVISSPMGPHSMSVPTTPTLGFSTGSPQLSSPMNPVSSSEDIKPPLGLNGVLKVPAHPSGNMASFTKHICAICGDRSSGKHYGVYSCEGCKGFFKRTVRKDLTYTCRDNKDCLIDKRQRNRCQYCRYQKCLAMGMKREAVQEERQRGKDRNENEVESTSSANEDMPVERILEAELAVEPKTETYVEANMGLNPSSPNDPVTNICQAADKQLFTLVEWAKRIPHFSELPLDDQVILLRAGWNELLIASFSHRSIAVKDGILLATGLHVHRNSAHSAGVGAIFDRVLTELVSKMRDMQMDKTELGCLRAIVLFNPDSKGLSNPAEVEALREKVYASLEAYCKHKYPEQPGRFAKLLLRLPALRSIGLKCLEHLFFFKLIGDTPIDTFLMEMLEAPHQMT
In short: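 Cells (HepG2) carried transiently transfected GAL4-responsive reporter units. Following a 24 h chemical incubation, reporter mRNA induction was read via RT-PCR fragment analysis; DMSO served as negative control and baseline.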

[13] = molecular target: human Retinoid X Receptor beta (RXRb), RXRB (gene 6257) (UniProt P28702); experiment: ATG_RXRb_TRANS: Attagene TRANS-FACTORIAL HepG2 Assay for human Retinoid X Receptor beta (RXRb) (AID 2283013; active = hit-call score of the fitted dose curve at least 0.9, where 1 is the maximum)
human Retinoid X Receptor beta (RXRb), RXRB (gene 6257), sequence (P28702 whole entry, looked up): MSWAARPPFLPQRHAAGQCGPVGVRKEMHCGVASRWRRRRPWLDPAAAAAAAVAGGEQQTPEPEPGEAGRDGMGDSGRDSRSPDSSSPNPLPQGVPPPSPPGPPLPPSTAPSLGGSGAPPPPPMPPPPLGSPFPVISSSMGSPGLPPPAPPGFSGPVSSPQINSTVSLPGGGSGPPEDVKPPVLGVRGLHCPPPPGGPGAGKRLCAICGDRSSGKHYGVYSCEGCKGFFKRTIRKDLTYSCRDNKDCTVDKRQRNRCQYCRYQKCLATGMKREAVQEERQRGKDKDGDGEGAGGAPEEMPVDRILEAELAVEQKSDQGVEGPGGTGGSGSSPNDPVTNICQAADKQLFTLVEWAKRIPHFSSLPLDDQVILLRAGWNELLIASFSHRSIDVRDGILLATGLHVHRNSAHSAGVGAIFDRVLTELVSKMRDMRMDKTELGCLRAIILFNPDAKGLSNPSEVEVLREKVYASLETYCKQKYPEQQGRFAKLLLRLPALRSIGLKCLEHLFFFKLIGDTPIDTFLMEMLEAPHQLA
In short: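 Multiplexed TRANS reporter assay in HepG2; 24 h dosing; reporter mRNA by RT-PCR/CE fluorescence; gain-of-signal relative to DMSO.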

[14] = molecular target: human Thyroid Receptor alpha (THRa1), THRA (gene 7067) (UniProt P10827); experiment: ATG_THRa1_TRANS: Attagene TRANS-FACTORIAL HepG2 Assay for human Thyroid Receptor alpha (THRa1) (AID 2283014; active = hit-call score of the fitted dose curve at least 0.9, where 1 is the maximum)
human Thyroid Receptor alpha (THRa1), THRA (gene 7067), sequence (P10827 whole entry, looked up, the tested form may be a part): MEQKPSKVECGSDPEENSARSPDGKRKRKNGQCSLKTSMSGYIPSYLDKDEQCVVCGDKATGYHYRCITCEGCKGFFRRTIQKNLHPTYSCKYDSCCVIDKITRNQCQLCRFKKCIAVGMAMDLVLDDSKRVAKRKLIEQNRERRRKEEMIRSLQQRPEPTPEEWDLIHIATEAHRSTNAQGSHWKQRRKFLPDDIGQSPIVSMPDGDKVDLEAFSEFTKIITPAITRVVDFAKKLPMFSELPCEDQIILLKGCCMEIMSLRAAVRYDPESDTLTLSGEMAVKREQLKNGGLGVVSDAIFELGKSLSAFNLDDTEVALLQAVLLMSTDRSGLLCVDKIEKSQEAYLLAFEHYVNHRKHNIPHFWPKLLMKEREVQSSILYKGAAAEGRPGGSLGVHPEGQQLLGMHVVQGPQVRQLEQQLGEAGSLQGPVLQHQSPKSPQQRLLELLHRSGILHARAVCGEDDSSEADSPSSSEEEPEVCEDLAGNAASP
In short: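 Reporter transcript induction, read by capillary electrophoresis of 6-FAM-labelled RT-PCR products, reflects activity of a transfected THRa1-Gal4 fusion in HepG2 liver cells. Cells were dosed for 24 h; activity was fitted in the positive direction against DMSO.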

[15] = read-out: E-selectin (Homo sapiens) (UniProt P16581); experiment: BSK_3C_Eselectin: BioMAP Diversity Plus: 3C Assay for Eselectin Biomarker Activity (AID 2283015); details: primary human endothelial cells (HUVEC); actives raise or lower the signal
In short: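 ELISA read-out of E-selectin on endothelial monolayers after 24 h chemical treatment. Human umbilical vein primary cells served as the system, with DMSO defining baseline activity for bidirectional fitting.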

[16] = read-out: Interleukin-1 alpha (IL1a), IL1A (gene 3552); experiment: BSK_BE3C_IL1a: BioMAP Diversity Plus: BE3C Assay for Interleukin-1 alpha (IL1a) Biomarker Activity (AID 2283016); details: primary human bronchial epithelial cells; actives raise or lower the signal
In short: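 Cultures of primary human bronchial epithelial cells receive test chemical. After 24 h, IL-1a is quantified by ELISA, while parallel wells are fixed in TCA and SRB-stained for total protein. Changes in either direction are fitted relative to DMSO.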

[17] = read-out: Monocyte Chemoattractant Protein-1 (MCP1), CCL2 (gene 6347); experiment: BSK_4H_MCP1: BioMAP Diversity Plus: 4H Assay for Monocyte Chemoattractant Protein-1 (MCP1) Biomarker Activity (AID 2283018); details: primary human endothelial cells (HUVEC); actives raise or lower the signal
In short: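 Readout: MCP-1 ELISA on compound-treated HUVEC, sampled 24 h post-dosing. Baseline and negative control DMSO; bidirectional fit. Overt toxicity checked alongside by sulforhodamine B protein staining at time of biomarker measurement.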

[18] = read-out: Human Leukocyte Antigen - DR isotype (HLADR), HLA-DRA (gene 3122); experiment: BSK_3C_HLADR: BioMAP Diversity Plus: 3C Assay for Human Leukocyte Antigen - DR isotype (HLADR) Biomarker Activity (AID 2283019); details: primary human endothelial cells (HUVEC); actives raise or lower the signal
In short: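 ELISA readout of surface HLA-DR on human umbilical vein endothelium, taken 24 h after chemical treatment. Gain- and loss-of-signal were both fitted relative to DMSO.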

[19] = molecular target: human RAR-related Orphan Receptor beta (RORb), RORB (gene 6096) (UniProt Q92753); experiment: ATG_RORb_TRANS: Attagene TRANS-FACTORIAL HepG2 Assay for human RAR-related Orphan Receptor beta (RORb) (AID 2283010; active = hit-call score of the fitted dose curve at least 0.9, where 1 is the maximum)
human RAR-related Orphan Receptor beta (RORb), RORB (gene 6096), sequence (Q92753 whole entry, looked up, the tested form may be a part): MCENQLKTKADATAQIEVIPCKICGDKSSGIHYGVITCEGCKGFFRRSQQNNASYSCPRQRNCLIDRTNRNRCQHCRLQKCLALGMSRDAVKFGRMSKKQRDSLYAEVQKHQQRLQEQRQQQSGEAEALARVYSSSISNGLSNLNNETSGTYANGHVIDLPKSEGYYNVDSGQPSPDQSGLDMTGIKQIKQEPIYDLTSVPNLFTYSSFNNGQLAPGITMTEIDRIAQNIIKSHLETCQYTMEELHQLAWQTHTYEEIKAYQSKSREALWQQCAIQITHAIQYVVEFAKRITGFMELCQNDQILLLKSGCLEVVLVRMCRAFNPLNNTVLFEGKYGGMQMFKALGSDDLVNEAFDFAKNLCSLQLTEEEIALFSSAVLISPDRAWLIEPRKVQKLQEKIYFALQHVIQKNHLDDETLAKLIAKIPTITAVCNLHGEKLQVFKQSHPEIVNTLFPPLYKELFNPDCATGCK
In short: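 In this TRANS-format test, human HepG2 cells express chimeric NR-Gal4 fusion proteins driving GAL4-UAS reporters. After 24 h dosing, reporter transcripts are measured by fluorescent RT-PCR/capillary electrophoresis, with DMSO as negative control.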

[20] = read-out: Monocyte Chemoattractant Protein-1 (MCP1), CCL2 (gene 6347); experiment: BSK_3C_MCP1: BioMAP Diversity Plus: 3C Assay for Monocyte Chemoattractant Protein-1 (MCP1) Biomarker Activity (AID 2283017); details: primary human endothelial cells (HUVEC); actives raise or lower the signal
In short: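 ELISA read-out of MCP-1 from human umbilical vein endothelial cell cultures harvested 24 h post-dosing. Gain or loss of signal was fitted relative to DMSO.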

Measured: AC50

E-selectin (Homo sapiens), sequence (P16581 whole entry, looked up): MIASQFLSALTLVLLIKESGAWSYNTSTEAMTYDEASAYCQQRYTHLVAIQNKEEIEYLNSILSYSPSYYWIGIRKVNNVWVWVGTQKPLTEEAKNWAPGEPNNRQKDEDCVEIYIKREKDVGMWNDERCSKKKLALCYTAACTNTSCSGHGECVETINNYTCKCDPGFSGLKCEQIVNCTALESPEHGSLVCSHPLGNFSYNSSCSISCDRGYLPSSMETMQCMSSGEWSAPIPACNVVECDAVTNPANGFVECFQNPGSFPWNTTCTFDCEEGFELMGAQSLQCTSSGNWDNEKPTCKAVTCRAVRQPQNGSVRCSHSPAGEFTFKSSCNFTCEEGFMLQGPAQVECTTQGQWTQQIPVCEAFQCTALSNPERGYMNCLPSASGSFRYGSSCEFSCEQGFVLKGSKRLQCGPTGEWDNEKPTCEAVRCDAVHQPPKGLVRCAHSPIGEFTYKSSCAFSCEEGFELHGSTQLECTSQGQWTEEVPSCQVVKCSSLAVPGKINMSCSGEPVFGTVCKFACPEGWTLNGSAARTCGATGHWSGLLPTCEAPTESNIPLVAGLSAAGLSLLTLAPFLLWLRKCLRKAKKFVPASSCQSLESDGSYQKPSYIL

CCCN(CCOc1c(Cl)cc(Cl)cc1Cl)C(=O)n1ccnc1
active: [7] 2.5 µM | [8] 26.7 µM | [10] 2.96 µM | [16] 22.1 µM | [17] 20 µM | [18] 37 µM
inactive: [1] | [2] | [3] | [4] | [5] | [6] | [7] | [9] | [10] | [11] | [12] | [13] | [14] | [15]

COc1nn(CSP(=S)(OC)OC)c(=O)s1
active: [18] 36.5 µM
not listed: [9] | [17] | [19] | [20]
inactive: all other assays above

COC(=O)c1ccccc1CS(=O)(=O)NC(=O)Nc1nc(OC)cc(OC)n1
not listed: [11] | [17] | [20]
inactive: all other assays above

O=[N+]([O-])c1c(Cl)c(Cl)c(Cl)c(Cl)c1Cl
active: [2] 21.4 µM | [8] 30.1 µM | [9] 16.4 µM | [18] 36.9 µM
not listed: [17] | [20]
inactive: all other assays above

CC(C)OC(=O)Nc1cccc(Cl)c1
active: [9] 50 µM | [10] 65.4 µM
not listed: [17] | [20]
inactive: all other assays above

O=C(Nc1ccccc1)Nc1cnns1
active: [8] 20 µM | [18] 36.1 µM
not listed: [14] | [17] | [19] | [20]
inactive: all other assays above

N#CN
not listed: [6] | [7] | [12] | [14] | [17] | [19] | [20]
inactive: all other assays above

N#Cc1c(Cl)c(Cl)c(Cl)c(C#N)c1Cl
inactive: [4] | [6] | [7] | [9] | [19] | [11] | [12] | [13] | [14]
active: [1] 1.8 µM | [2] 1.06 µM | [3] 1.82 µM | [5] 1.77 µM | [8] 0.148 µM | [10] 0.324 µM | [15] 1.46 µM | [16] 2.48 µM | [20] 1.98 µM | [18] 0.166 µM

Oc1ccc(Cl)cc1Cc1ccccc1
inactive: [4] | [6] | [7] | [9] | [10] | [19] | [12] | [13] | [14]
active: [1] 29.2 µM [middle of 7 runs] | [2] 34.9 µM [middle of 7 runs] | [3] 34.4 µM [middle of 7 runs] | [5] 37.1 µM [middle of 7 runs] | [8] 24.8 µM [middle of 7 runs] | [9] 8.85 µM [middle of 4 runs] | [10] 6.4 µM [middle of 5 runs] | [12] 13.6 µM [middle of 5 runs] | [15] 34.7 µM [middle of 6 runs] | [16] 33.8 µM [middle of 7 runs] | [18] 31.3 µM [middle of 7 runs]

COP(=S)(OC)Oc1ccc(SC)c(C)c1
active: [9] 33.3 µM | [10] 39.3 µM | [16] 5.15 µM
not listed: [7] | [11] | [14] | [17] | [20]
inactive: all other assays above

CC1(c2ccc(Oc3ccccc3)cc2)OC(=O)N(Nc2ccccc2)C1=O (stereo unspecified)
active: [1] 25.9 µM | [2] 33 µM | [3] 16.5 µM | [8] 14 µM | [15] 30.9 µM | [20] 33.3 µM | [18] 24 µM
not listed: [11] | [17] | [19]
inactive: all other assays above

From PubChem BioAssay (EPA / NIEHS)
